Results published in PubChem BioAssay (EPA / NIEHS).
Where “and” joins values, the source holds several entries; their conditions need not be identical. Identical values can stand only once. Calls of active or inactive are those of the source. The calls were made as follows: active = hit-call score of the fitted dose curve at least 0.9, where 1 is the maximum; inactive = score below 0.9.

Assay: CCTE_Mundy_HCI_Cortical_NOG_NeuriteCount: CCTE's Neurite Outgrowth Assay in rat cortical cells for Neurite Count, Mundy Lab (AID 2284212);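 also: cells fixed about two days after chemical exposure began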
Outline: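 Neurite number per cell from high-content imaging of betaIII-tubulin immunostaining, with Hoechst nuclear counterstain.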

With `CCCCC(CC)COP(=O)(Oc1ccccc1)Oc1ccccc1` (configuration not stated) as the compound, how does the outcome read?
The outcome was “inactive”.

With `O=C(O)C(F)(OC(F)(F)C(F)(F)C(F)(F)F)C(F)(F)F` (configuration not stated) as the compound, how does the outcome read?
The outcome was “inactive”.

With `O=P1(N(CCCl)CCCl)NCCCO1` (configuration not stated) as the compound, how does the outcome read?
Its outcome is “inactive”.

For `CC(C)(C)c1ccccc1OP(=O)(Oc1ccccc1)Oc1ccccc1`, which AC50 is on record?
The AC50 was 19 µM (active).

For `CO/N=C(/C(=O)OC)c1ccccc1COc1ccccc1C`, which AC50 is on record?
Its AC50 is 19.1 µM (active).

For `CCC1(c2ccccc2)C(=O)N=C(O)NC1=O` (configuration not stated), which outcome is on record?
The outcome was “inactive”.

For `CCOP(=S)(OCC)SCSCC`, which outcome is on record?
The outcome was “inactive”.

With `CCOc1ccc(C(C)(C)COCc2cccc(Oc3ccccc3)c2)cc1` as the compound, how does the AC50 read?
Its AC50 is 21.9 µM (active).

Assay: CCTE_Mundy_HCI_Cortical_NOG_NeuriteLength: CCTE's Neurite Outgrowth Assay in rat cortical cells for Neurite Length, Mundy Lab (AID 2284213);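 as to AC50: neurites imaged about 48 to 50 h after chemical exposure began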
Protocol: CCTE_Mundy_HCI_Cortical_NOG is a multiplexed, cell-based-readout assay that uses rat primary cortical cells with measurements taken at 50.33 hours after chemical dosing in a microplate: 96-well plate.CCTE_Mundy_HCI_Cortical_NOG_NeuriteLength is one of four components of the CCTE_Mundy_HCI_Cortical_NOG assay. It measures neurite outgrowth related to the neurite length using High Content Imaging of fluorescently labelled markers.[…] Using a type of morphology reporter, loss -of-signal activity can be used to understand developmental effects.
Exposure starts 2 hours post-plating by adding 10 ul of the working solution to 90 ul of media in the wells for a 1/10 dilution. Forty-eight hours after chemical treatment cells are fixed by direct addition of 100 ul of warm (37C) Dulbecco's phosphate buffered saline (DPBS) fixative solution containing 8% paraformaldehyde, 8% sucrose, and 0.1% of 3 mg/ml Hoechst 33342 into each well. Primary antibodies are prepared by dilution in Immunocytochemical Staining Buffer (ISB), 10X Dulbecco's PBS, 0.1% Saponin, 5% Bovine Serum Albumin, 0.5% NaN3 (Sodium Azide) and betaIII-tubulin (rabbit anti-betaIII-tubulin, 1:800) followed by Alexa Fluor-488 secondary (1:500) to label neuronal cell bodies and neurites. A Cellomics ArrayScan VTi HCS Reader is used for automated image acquisition and analysis of neurite outgrowth.

With `CCCCC(CC)COP(=O)(Oc1ccccc1)Oc1ccccc1` (configuration not stated) as the compound, how does the outcome read?
Its outcome is “inactive”.

Which outcome does the source give for `O=C(O)C(F)(OC(F)(F)C(F)(F)C(F)(F)F)C(F)(F)F` (configuration not stated) here?
The outcome was “inactive”.

With `O=P1(N(CCCl)CCCl)NCCCO1` (configuration not stated) as the compound, how does the outcome read?
The outcome was “inactive”.

Which AC50 does the source give for `CC(C)(C)c1ccccc1OP(=O)(Oc1ccccc1)Oc1ccccc1` here?
The AC50 was 21.6 µM (active).

For `CO/N=C(/C(=O)OC)c1ccccc1COc1ccccc1C`, which AC50 is on record?
Its AC50 is 14.5 µM (active).

For `CCC1(c2ccccc2)C(=O)N=C(O)NC1=O` (configuration not stated), which outcome is on record?
The outcome was “inactive”.

With `CCOP(=S)(OCC)SCSCC` as the compound, how does the outcome read?
The outcome was “inactive”.

With `CCOc1ccc(C(C)(C)COCc2cccc(Oc3ccccc3)c2)cc1` as the compound, how does the outcome read?
Its outcome is “inactive”.

Assay: CCTE_Mundy_HCI_Cortical_Synap_Neur_Matur_NeuriteLength: CCTE's Synaptogenesis and Neurite Maturation Assay in rat cortical cells for Neurite Length, Mundy Lab (AID 2284214)
Outline: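 Rat primary cortical cultures, AraC added DIV 5, dosed DIV 7 through DIV 12 […]. Fixed, MAP2/synaptophysin immunostained with Hoechst; neurite length by high-content imaging, fitted in positive direction versus DMSO.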

Which outcome does the source give for `CCCCC(CC)COP(=O)(Oc1ccccc1)Oc1ccccc1` (configuration not stated) here?
The outcome was “inactive”.

For `O=C(O)C(F)(OC(F)(F)C(F)(F)C(F)(F)F)C(F)(F)F` (configuration not stated), which outcome is on record?
The outcome was “inactive”.

With `O=P1(N(CCCl)CCCl)NCCCO1` (configuration not stated) as the compound, how does the outcome read?
The outcome was “inactive”.

With `CC(C)(C)c1ccccc1OP(=O)(Oc1ccccc1)Oc1ccccc1` as the compound, how does the AC50 read?
The AC50 was 1.6 µM (active).

Which AC50 does the source give for `CO/N=C(/C(=O)OC)c1ccccc1COc1ccccc1C` here?
The AC50 was 6.23 µM (active).

For `CCC1(c2ccccc2)C(=O)N=C(O)NC1=O` (configuration not stated), which outcome is on record?
The outcome was “inactive”.

With `CCOP(=S)(OCC)SCSCC` as the compound, how does the AC50 read?
Its AC50 is 78.1 µM (active) and 70.2 µM (active).

Which AC50 does the source give for `CCOc1ccc(C(C)(C)COCc2cccc(Oc3ccccc3)c2)cc1` here?
The AC50 was 3.81 µM (active).

Assay: CCTE_Mundy_HCI_Cortical_Synap_Neur_Matur_NeuriteSpotCountPerNeuron: CCTE's Synaptogenesis and Neurite Maturation Assay in rat cortical cells for Neurite Spot Count per Neuron Count, Mundy Lab (AID 2284215)
Outline: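 Rat primary cortical cells received AraC at DIV 5, then chemicals with a media change at DIV 7, and were fixed at DIV 12. Synaptophysin puncta on MAP2-stained neurites per neuron were counted by high-content imaging, fitted relative to DMSO.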

For `CCCCC(CC)COP(=O)(Oc1ccccc1)Oc1ccccc1` (configuration not stated), which outcome is on record?
The outcome was “inactive”.

With `O=C(O)C(F)(OC(F)(F)C(F)(F)C(F)(F)F)C(F)(F)F` (configuration not stated) as the compound, how does the outcome read?
Its outcome is “inactive”.

With `O=P1(N(CCCl)CCCl)NCCCO1` (configuration not stated) as the compound, how does the outcome read?
The outcome was “inactive”.

With `CC(C)(C)c1ccccc1OP(=O)(Oc1ccccc1)Oc1ccccc1` as the compound, how does the AC50 read?
The AC50 was 2.07 µM (active).

With `CO/N=C(/C(=O)OC)c1ccccc1COc1ccccc1C` as the compound, how does the AC50 read?
Its AC50 is 3.31 µM (active).

For `CCC1(c2ccccc2)C(=O)N=C(O)NC1=O` (configuration not stated), which outcome is on record?
Its outcome is “inactive”.

Which AC50 does the source give for `CCOP(=S)(OCC)SCSCC` here?
Its AC50 is 50 µM (active).

Which AC50 does the source give for `CCOc1ccc(C(C)(C)COCc2cccc(Oc3ccccc3)c2)cc1` here?
The AC50 was 11.9 µM (active).
